Experimental data published in PubChem BioAssay (NCI).
Compounds without any hit were thinned out: in the full panel of roughly 79,000, 15% have a hit. Values without a mark were called inactive. Activity calls are given as the source filed them. Cut-off read from the data, not from the text of the source: active = growth inhibition above about 70%; inactive = the rest.

assay: NCI Yeast Anticancer Drug Screen. Data for the bub3 strain (AID 167); settings: S. cerevisiae bub3 mutant strain, at 5.0 µM (retest, dose inferred, filed as 0.5), stronger effect = higher value
Outline: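 Part of a panel of yeast mutants defective in DNA damage repair or cell cycle regulation. Each strain is grown with compound, and inhibition is calculated relative to solvent-treated cultures.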

SMILES	growth inhibition
COC(=O)C1C(c2ccccc2)=N[C@@H](c2ccccc2)[C@H]1C(=O)OC (stereo not given in full)	6%
CCCCCCCCCC(C)CC(=O)NCCCN(C)CCCCN(C)C (stereo not given) (tested in a mixture with another compound)	-17%
Cc1ccc(N=C2SC(=S)N(CCC[N+](C)(C)C)C2=Nc2ccc(C)cc2)cc1	-4%
N#CSc1ccc(O)c2ccccc12	42%
CCCCCC1OC(CCCCC)OC(CCCCC)O1 (stereo not given)	-12%
ClC1(c2ccccc2)c2ccccc2-c2ccccc21	4%
CCN(CC)c1ccc(NC(CC(O)c2ccccc2)c2ccccc2)cc1 (stereo not given)	-4%
CCCCCCC[n+]1ccc(C(=O)c2ccccc2)cc1	99% (active)
O=c1[nH][nH]c(=O)c2c1nc(SCc1ccccc1)n2Cc1ccccc1	-6%
CCOC(=O)C(NNc1ccccc1)C(c1ccccc1)[P+](c1ccccc1)(c1ccccc1)c1ccccc1 (stereo not given)	91% (active)
CC(C)/C=C1\CCC(CN2CCOCC2)C1=O (stereo not given)	17%
CCc1cc2nc3c(=O)[nH]c(=O)nc-3n(CCN(CCO)CCO)c2cc1CC	2%
c1ccc2c(c1)OCC(CN1CCN(CC3COc4ccccc4O3)CC1)O2 (stereo not given)	47%
CNC(C)C(=O)c1ccc2ccc3ccccc3c2c1 (stereo not given)	-3%
O=[N+]([O-])c1ccc(N=C(Cl)C(Cl)(c2ccccc2)c2ccccc2)cc1	8%
O=[N+]([O-])c1ccc2c(c1)Cc1cc(Cl)ccc1-2	4%
CCCCCCOC(=O)Nc1ccc(S(=O)(=O)N2CCCCC2)cc1	-10%
CCCCCCCCCCCOc1cccc(N2C(N)=NC(N)=NC2(C)C)c1	98% (active)
O=Nc1c(NO)c2ccccc2c2ccccc12	-9%
CCCCCCCCCCCCCCCCOS(=O)(=O)O	20%

SMILES	growth inhibition
CCCCCCCCCCCCCCCCCC[N+](C)(C)Cc1ccc(C[N+](C)(C)CCCCCCCCCCCCCCCCCC)cc1	-4%
NNc1ccc2ccccc2n1	14%
Cc1cc(NC(=S)SCc2ccc(F)cc2)c([N+](=O)[O-])cc1C	48%
COC(=O)/C(=C\c1cn(C(C)=O)c2ccccc12)P(=O)(OC)OC	-24%
O=C(Nc1ccccc1)c1ccccc1O	-2%
CC(=O)c1c2c(cc3c1CC1(Cc4ccccc4C1=O)C3)CCC2 (stereo not given)	-4%
CC(=O)c1c(-c2ccco2)c(C#N)c(=S)n(C2OC(CO)C(O)C(O)C2O)c1-c1ccccc1 (stereo not given)	8%
CC1(C)OC2C(CO)OC(n3ncc(=S)[nH]c3=O)C2O1 (stereo not given)	6%
C=C(C)C1CC/C(C)=C/CCC2(C)OC2CC/C(CO)=C\C1O (stereo not given)	90% (active)
CC(C)CCSc1ncnc2nc[nH]c12	-2%
COC(=O)C1(Cc2ccc3c(c2)CCC3)Cc2ccc3c(c2C1O)CCC3 (stereo not given)	-1%
Nc1ccc(C(=O)NN2C(=O)C(Cl)C2c2cc(Br)cc(Br)c2O)cc1 (stereo not given)	10%
COc1ccc(SC2=C(N(C)C(C)=O)C(=O)c3ccccc3C2=O)cc1	99% (active)
O=[N+]([O-])c1ccc(N/N=C/CCCCCCCCCCBr)c([N+](=O)[O-])c1	-5%
O=C(c1ccccc1)c1cccc2ccccc12	16%
O=S1(=O)CCc2ccccc2C(Br)C1Br (stereo not given)	-6%
CC(/C=N/NS(=O)(=O)c1ccc(C)cc1)=C(c1ccccc1)c1ccccc1	43%
Cc1cc(CC(O)(C(F)(F)F)C(F)(F)F)cc(CC(O)(C(F)(F)F)C(F)(F)F)n1	-16%
O=S(=O)(c1cc(Cl)c(Cl)cc1Cl)N(CCCCCN(S(=O)(=O)c1cc(Cl)c(Cl)cc1Cl)S(=O)(=O)c1cc(Cl)c(Cl)cc1Cl)S(=O)(=O)c1cc(Cl)c(Cl)cc1Cl	19%
O=c1cc(-c2ccccc2)oc2ccc(-c3ccc4oc(-c5ccccc5)cc(=O)c4c3)cc12	5%
